From PubChem BioAssay
CHT inh = human CHT choline transport inhibition | actives 0.86% (n = 310,000) | B-score at 10 µM | Q9GZV3 | AID 488975 | CHT-expressing cells, membrane potential dye, choline response; stronger effect = lower value;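 active = B-score over 3 SD under the library average, and starting fluorescence ratio not unusually high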;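 also: choline stimulus applied at its EC90 after an EC20 pre-addition; B-score computed on integrated fluorescence ratio after choline addition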
Target sequence (Q9GZV3 whole entry, looked up): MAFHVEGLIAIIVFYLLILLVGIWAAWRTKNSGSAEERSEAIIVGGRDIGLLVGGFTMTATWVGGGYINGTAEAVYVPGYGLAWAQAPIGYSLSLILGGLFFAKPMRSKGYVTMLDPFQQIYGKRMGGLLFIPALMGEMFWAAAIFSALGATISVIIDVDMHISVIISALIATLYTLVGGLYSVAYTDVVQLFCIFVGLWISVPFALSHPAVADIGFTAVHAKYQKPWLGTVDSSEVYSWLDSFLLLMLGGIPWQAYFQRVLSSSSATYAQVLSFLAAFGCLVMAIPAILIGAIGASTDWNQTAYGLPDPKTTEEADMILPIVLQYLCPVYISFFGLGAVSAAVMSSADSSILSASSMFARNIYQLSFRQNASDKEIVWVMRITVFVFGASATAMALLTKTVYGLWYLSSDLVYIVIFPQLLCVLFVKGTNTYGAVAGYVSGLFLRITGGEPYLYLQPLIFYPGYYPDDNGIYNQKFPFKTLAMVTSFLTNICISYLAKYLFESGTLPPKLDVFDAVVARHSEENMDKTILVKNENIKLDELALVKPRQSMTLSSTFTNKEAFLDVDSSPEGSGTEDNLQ
CHT PAM = allosterically activates the human high affinity choline transporter. Q9GZV3. CHT-expressing cells, membrane potential dye, choline EC20; stronger effect = higher value; LV-AA mutant CHT in HEK293 cells. B-score at 10 µM. actives 0.49% (n = 310,000);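 active = initial fluorescence not abnormally high and integrated response B-score, plate-corrected, over 3 SD above library mean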
PREPL inh = inhibitors of human prolyl oligopeptidase-like enzyme PREPL. Q4J6C6. recombinant PREPL, fluorescence polarization activity-based probe. inhibition, % at 5.96 µM. actives 0.68% (n = 320,000); in the data active = inhibition above about 43%;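 also: 0% = enzyme with DMSO and 100% = wells lacking enzyme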
AI-2 QS mod = modulates the Vibrio harveyi AI-2 quorum sensing system. Vibrio harveyi JMH597 AI-2 luminescence/OD600 ratio, 9 h; stronger effect = lower value; strain lacks LuxN and CqsS sensors; 0 = neutral-control median. activity change, % at 7.5 µM. actives 0.4% (n = 300,000); in the data active = activity change below about -75%, passing the limit was not always enough;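 also: luminescence divided by OD600 gain over 9 h not by final OD600 alone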
ALR inh = inhibitors of human sulfhydryl oxidase ALR. P55789. purified ALR, DTT oxidation, H2O2 HRP-luminol luminescence. inhibition, % (test concentration not listed). actives 3.8% (n = 290,000);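 active = mean replicate inhibition above about 79%, with every replicate also reaching it, limit read from the data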
An asterisk follows results filed as active; i = inactive; . = no result shown. Compounds with a hit are over-represented: about 5% of the library has one in this group of screens.

SMILES	CHT inh	CHT PAM	PREPL inh	AI-2 QS mod	ALR inh
CCCCn1c(N)c(N(CCC(C)C)C(=O)CCN2C(=O)C3CC=CCC3C2=O)c(=O)[nH]c1=O (stereo not given)	i	i	10	.	-6
O=C1NN(c2ccccc2)C(=O)/C1=C/c1cccs1	i	i	8	29	-1
C/C(=N\Nc1cccc(Cl)c1)c1ccncc1	i	i	24	-4	99*
O=C(CSCc1ccc([N+](=O)[O-])cc1)NN=C1CCCCCC1	i	i	0	-1	88*
CCCCCCCCN1[C@@H](CC(=O)O)c2cc(C(F)(F)F)ccc2S1(=O)=O	i	i	4	-5	98*
O=c1c2ccccc2c2ccccc2c(=O)n1CC1CCCO1 (stereo not given)	i	i	-5	1	99*
COc1ccccc1N1CCN(C2CCCN(C(=O)CCN3CCCCO3)C2)CC1 (stereo not given)	i	i	9	9	10
O=C(NCCCn1ccnc1)/C(=C\c1cccnc1)NC(=O)c1ccccc1F	i	i	-2	19	-20
Cc1cc(C)c(NC(=O)CSc2nnnn2-c2cccnc2)c(C)c1	i	i	-3	14	.
COc1ccc(Nc2nc3nonc3nc2N2CCCCC2)cc1	i	i	4	5	-6
O=S(=O)(Oc1ccc(C(=S)N2CCOCC2)cc1)c1ccc(Cl)cc1	i	i	9	31	0
O=C(CNC(=O)c1ccco1)Nc1ccc(F)cc1	i	i	-6	-9	0
O=C(CC1C[C@H](C(=O)N2CCOCC2)[C@@]2(CCC3CCCC3)c3[nH]c4ccccc4c3CCN2C1=O)NCCc1ccccn1 (stereo not given in full)	.	.	15	.	-2
CCN1/C(=C2/SC(=S)N(NC(C)=O)C2=O)Sc2ccc(Cl)cc21	i	i	22	32	96*
COc1ccc(-c2nnc3sc(-c4ccco4)nn23)cc1OC	i	i	-12	17	99*
Cc1cc2n(n1)C(c1ccccc1)Nc1ccccc1-2 (stereo not given)	i	i	3	0	91*
CCCCC(c1nnnn1CC1CCCO1)N1CCN(c2cc(Cl)ccc2C)CC1 (stereo not given)	.	.	.	20	.
CCN(CC)c1ccc(CNc2nc3ccccc3n2CC)cc1	i	i	14	11	99*
COCCNc1nc(-c2ccc(OC)cc2)c(-c2ccc(OC)cc2)s1	i	i	7	6	94*
NNC(=O)c1ccc(COc2ccc(Br)cc2)o1	i	i	-6	20	.
C=CCOc1cccc(CNc2ccc3[nH]c(=O)[nH]c3c2)c1	i	i	5	14	99*
COc1ccc(/C=N/NC(=O)c2ccc(N(C)S(=O)(=O)c3ccccc3)cc2)cc1OC	i	i	8	11	-18
COc1cc(C=O)ccc1OCCCCOc1ccccc1[N+](=O)[O-]	i	i	-3	1	96*
O=C(CC(=O)N/N=C/c1c(Cl)cccc1Cl)NCc1cccnc1	i	i	0	23	-5
COc1ccccc1C(=O)n1nc(-c2ccco2)nc1SC	i	i	-5	46	98*
SMILES	CHT inh	CHT PAM	PREPL inh	AI-2 QS mod	ALR inh
Cc1ccc(S(=O)(=O)c2cc(Nc3ccccc3)ccc2O)cc1	i	i	0	-58	100*
Cc1cc(NC(=O)CSc2nc3c(cc2C#N)CCCC3)no1	i	i	-3	6	-9
CCn1c(SCc2ccccc2F)nnc1-c1ccncc1	i	i	1	24	-2
CNc1nc2[nH]c(=O)c3c(c2s1)OC(N)=C(C#N)C3c1ccccc1 (stereo not given)	i	i	4	2	19
Oc1cc2c(c(Cl)c1O)CCNCC2c1ccccc1 (stereo not given)	i	i	2	2	99*
COc1ccc(-c2[nH]c(-c3ccc(C)cc3)nc2SCC(=O)Nc2nccs2)cc1	i	i	12	28	94*
Clc1ccc(N2N=C(c3cccs3)CC2c2ccco2)cc1 (stereo not given)	i	i	1	13	-5
CCn1nc(C)cc1C(=O)Sc1ccc(C)cc1	i	i	-4	23	98*
O=C(C1CCCN(S(=O)(=O)c2cnc[nH]2)C1)N1CCN(c2ccc(Cl)cc2)CC1 (stereo not given)	i	i	20	29	96*
COc1ccc2nc(-c3ccc(N)cc3)[nH]c2c1	i	i	19	19	99*
Cc1ccnc(NC(=O)CNC(=O)Cc2cccc3ccccc23)c1	i	i	9	-20	-25
O=C(c1cc(-c2cccnc2)nc2ccccc12)N1CCCc2ccccc21	i	i	-20	15	95*
O=C(COC(=O)CCC(=O)c1ccc(F)cc1)NCCc1ccccc1	.	.	-13	.	-1
N#Cc1ccc(-c2ccc3c(c2)OCO3)nc1SCC(=O)OCc1ccccc1	i	i	31	8	-14
Cc1nc2ccc(C(=O)Nc3ccc(N(C)C)cc3)cc2s1	i	i	19	21	99*
c1ccc(CCc2nc(-c3ccccc3)no2)cc1	i	i	-2	-94*	-2
COCCCNC(=S)N1CCN(c2ccccc2)CC1	i	i	-6	32	97*
O=C(c1ccc(CS(=O)Cc2ccccc2Cl)o1)N1CCN(C2CCCCC2)CC1 (stereo not given)	i	i	15	10	98*
O=C(CO/N=C/c1ccc(Cl)cc1Cl)NNC(=O)c1ccc(Cl)cc1Cl	i	i	-12	-88*	-6
O=C(C[C@@H]1C/C=C\C[C@@H](Cc2ccc(F)cc2)C(=O)OC[C@H]2CCCN2C1=O)NCCO	.	.	30	.	-6
CC(NC(=O)c1ccccc1F)c1nnc(SCC(=O)NC2=NCCS2)n1C (stereo not given)	i	i	10	10	0
CC1(C)CC(NC(=O)C2CCC(=O)N(C3CC3)C2)CC(C)(C)C1 (stereo not given)	i	i	-1	20	0
COc1ccccc1/C=N/Nc1cc(C)nc2ccc(C)cc12	i	i	13	.	99*
Cc1ccc2[nH]c3c(c2c1)CCC3=O	i	i	5	20	-5
C=CCn1c(CSc2nnc(-c3ccccc3)n2C)n[nH]c1=S	i	i	23	16	83*
N#Cc1ccc(COn2nnc3ccccc32)cc1	i	i	-1	28	-15
CCn1c(CSc2nnc(-c3cccnc3)n2-c2ccccc2C)nc2cc(C(=O)O)ccc21	i	i	49*	.	-69
COc1ccc(CNc2ccc(C)cc2)cc1Br	i	i	17	-62	.
Cc1ccc(-c2cc(C(=O)NC3=NCCS3)c3ccccc3n2)cc1C	i	i	-13	75	90*
O=C(COC(=O)c1ccc(S(=O)(=O)NCc2ccco2)cc1)Nc1ccc(Cl)cn1	i	i	1	14	3
